The values below come from PubChem BioAssay (NCATS).

Structures are written as SMILES. “And” between values parts separate entries of the source, which are not always exact repeats. Identical values can stand only once. Inconclusive results are not listed. The source made the active and inactive calls. Unless noted, calls come from the whole dose curve; as a rule, active = well fitted curve in the direction sought with a large enough effect; inconclusive = small, poorly fitted or top-dose-only effect, or another doubt; inactive = no such curve, though single readings can be large; an effect the other way counts as inactive or inconclusive.

Assay [1] concerns the target Alpha-galactosidase A (Homo sapiens) (UniProt P06280). The assay is described as follows: Counterscreen for Glucocerebrosidase Inhibitors: qHTS Assay for Human alpha-Galactosidase at pH 4.5 (AID 992). Note: 0% is about no effect. The gist of the method: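 Human enzyme (2 nM) with 80 uM 4-methylumbelliferyl alpha-D-galactopyranoside in 50 mM citric acid, 0.005% Tween-20, pH 4.5, 20 min at room temperature. Compounds 0.7 nM–77 uM; fluorescence Ex 365/Em 440 after pH 10 stop; AC50 from Hill fits.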
Background: Counterscreens check selectivity or assay interference.

Assay [2] concerns the target Alpha-galactosidase (Coffea arabica) (UniProt Q42656). The assay is described as follows: Counterscreen for Glucocerebrosidase Inhibitors: qHTS Assay for Coffee Bean alpha-Galactosidase at pH 5.9 (AID 998).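 Note: plate controls were uninhibited enzyme for no effect and no-enzyme basal signal for full effect.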 The gist of the method:
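Compounds were titrated from 0.7 nM to 77 uM against green coffee bean alpha-galactosidase (2 nM) using 80 uM fluorogenic 4-methylumbelliferyl substrate. After 20 min at room temperature, reactions were stopped at pH 10 and read by fluorescence.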

A short description of assay [3]: qHTS Assay for Lipid Storage Modulators (AID 1519; calls by dose curve; for activity change, negative = inhibition: % is set by controls: 0 for no effect and ±100 for the full control effect). To be noted: Drosophila S3 cells, BODIPY lipid droplet/cell ratio, laser cytometry, cells loaded with oleic acid; for activity change, negative = inhibition: at 57.5 µM (top of the series). The gist of the method: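 Cells seeded at 5,000 per well were treated with compounds over a concentration series and loaded with oleic acid (400 uM, as added). Lipid droplet fluorescence (488 nm excitation, 500-530 nm channel) was read by laser-scanning cytometry and normalized to 20 uM Triacsin C.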

Assay [4] can be described thus: Cell Viability - LYMP2-025 (AID 976).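 Note: plate controls were DMSO only for no effect and tetraoctylammonium bromide control for full effect.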 Summed up: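 Human lymphoblastoid LYMP2-025 cells, 2500/well, exposed 24 h at 37 C in complete medium in 1536-well qHTS. Viability as cellular ATP by CellTiter-Glo luminescence; AC50 from Hill fits of concentration-response data.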
Assay [5] is described as follows: Cell Viability - LYMP2-002 (AID 977).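 Note: compound exposure lasted 24 h at 37 °C; plate controls were DMSO only for no effect and 92 µM tetraoctylammonium bromide for full effect.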 The gist of the method:
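Cytotoxicity is scored as concentration-dependent loss of cellular ATP in a human lymphoblastoid line after 24 hr compound treatment at 37 C. AC50 is obtained by modelling concentration-response data with the Hill equation.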

A short description of assay [6]: Cell Viability - LYMP2-006 (AID 978). Note: % is set by controls: 0 for no effect and ±100 for the full control effect; nearly all actives have a fitted effect of over 60% in size. The gist of the method: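 qHTS, 1536-well; 2500 cells/well, 5 hr 37 C; cpd 24 hr 37 C; CellTiter-Glo 30 min RT; luminescence. Tetraoctylammonium bromide pos. ctrl. AC50 via Hill eqn.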
Assay [7] is described as follows: Cell Viability - LYMP2-007 (AID 979).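 Note: cells exposed to compound for 24 h before reading; 0% = DMSO only and the negative end = 92 µM tetraoctylammonium bromide; nearly all actives have a fitted effect of over 60% in size.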 The gist of the method: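 Human lymphoblastoid LYMP2-007 cells (2500/well) preincubated 5 h at 37 C, then treated 24 h at 37 C in complete medium. Viability by CellTiter-Glo ATP luminescence after 30 min at room temperature; AC50 from Hill fits.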
A short description of assay [8]: Cell Viability - LYMP2-008 (AID 980). Note: % is set by controls: 0 for no effect and ±100 for the full control effect; nearly all actives have a fitted effect of over 60% in size. The gist of the method:
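LYMP2-008 lymphoblastoid cells (2500/well) plated 5 h, then treated 24 h at 37 C in complete medium. Viability read as intracellular ATP by CellTiter-Glo luminescence after 30 min at room temperature; AC50 from Hill fits.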

The nature of assay [9]: Cell Viability - LYMP2-010 (AID 981). Note: % is set by controls: 0 for no effect and ±100 for the full control effect; nearly all actives have a fitted effect of over 55% in size. The gist of the method: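 Human lymphoblastoid LYMP2-010 cells (2500/well) treated 24 h at 37 C in complete medium; viability read as intracellular ATP by CellTiter-Glo luminescence. AC50 from Hill fits of concentration-response data; tetraoctylammonium bromide positive control.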
Assay [10] can be described thus: Cell Viability - LYMP2-012 (AID 982).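 Note: cellular ATP by luciferase luminescence where a drop means cytotoxicity; cells exposed to compound for one day before reading; 0% = DMSO only and full loss = 92 µM tetraoctylammonium bromide; nearly all actives have a fitted effect of over 55% in size.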
Assay [11] in a line: Cell Viability - LYMP2-014 (AID 983).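 Note: plate controls were DMSO only for no effect and 92 µM tetraoctylammonium bromide for full effect; nearly all actives have a fitted effect of over 50% in size.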 The gist of the method: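 LYMP2-014 human lymphoblastoid cells, 2500/well, treated 24 h at 37 C in complete medium; viability by CellTiter-Glo ATP luminescence after 30 min at room temperature. AC50 from Hill fits of qHTS concentration-response; tetraoctylammonium bromide positive control.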
The nature of assay [12]: Cell Viability - LYMP2-016 (AID 984). Note: % is set by controls: 0 for no effect and ±100 for the full control effect; nearly all actives have a fitted effect of over 55% in size. Summed up: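 qHTS, 1536-well: 2500 LYMP2-016 cells/well, 5 hr 37 C, compound added, 24 hr 37 C, CellTiter-Glo 30 min RT, luminescence. Tetraoctylammonium bromide positive control. AC50 via Hill fit.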
Assay [13] in a line: Cell Viability - LYMP2-018 (AID 985).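 Note: compound exposure lasted 24 hr at 37 °C; plate controls were DMSO only for no effect and tetraoctylammonium bromide at 92 µM for full effect; nearly all actives have a fitted effect of over 50% in size.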 The gist of the method: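 Human lymphoblastoid LYMP2-018 cells, 2500/well, settled 5 hr at 37 C then exposed to compound 24 hr at 37 C; intracellular ATP measured by CellTiter-Glo luminescence. AC50 from Hill-equation concentration-response fits.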
Assay [14] can be described thus: Cell Viability - LYMP2-020 (AID 986).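 Note: plate controls were DMSO only for no effect and tetraoctylammonium bromide at 92 µM for full effect; nearly all actives have a fitted effect of over 55% in size.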 Summed up: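 Human lymphoblastoid LYMP2-020 cells (2500/well) preincubated 5 h at 37 C, then treated 24 h at 37 C. Viability measured as intracellular ATP by CellTiter-Glo luminescence after 30 min at room temperature; AC50 from Hill fits.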
Assay [15] in a line: Cell Viability - LYMP2-022 (AID 987). The gist of the method:
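LYMP2-022 lymphoblastoid cells (2500/well, complete medium) were treated with compounds for 24 hours at 37 C; intracellular ATP was then read by CellTiter-Glo luminescence after 30 min at room temperature. AC50 values were derived from Hill-equation fits.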

Assay [16] in a line: Cell Viability - LYMP2-024 (AID 988).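 Note: plate controls were DMSO only for no effect and 92 µM tetraoctylammonium bromide for full effect; nearly all actives have a fitted effect of over 60% in size.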 The gist of the method:
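Human lymphoblastoid LYMP2-024 cells (2500/well) rested 5 hr, then treated with compound for 24 hr at 37 C in complete medium. Viability was measured as intracellular ATP by CellTiter-Glo luminescence. AC50 values came from Hill-equation fits.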

A short description of assay [17]: Cell Viability - LYMP2-026 (AID 989). Note: % is set by controls: 0 for no effect and ±100 for the full control effect; nearly all actives have a fitted effect of over 50% in size. The gist of the method: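 Human lymphoblastoid LYMP2-026 cells, 2500/well, exposed to compound 24 h at 37 C in complete medium. Viability as intracellular ATP by CellTiter-Glo luminescence; AC50 from Hill fits of qHTS concentration-response.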
A short description of assay [18]: Cell Viability - LYMP1-002 - Assay at 24 hr (AID 993). Note: % is set by controls: 0 for no effect and ±100 for the full control effect. The gist of the method:
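Human lymphoblastoid LYMP1-002 cells (2500/well) treated 24 h at 37 °C; viability as intracellular ATP by CellTiter-Glo luminescence. Tetraoctylammonium bromide as positive control; AC50 from Hill-equation fits of qHTS concentration-response.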

Assay [19] in a line: Cell Viability - LYMP1-002 - Assay at 40 hr (AID 994). Summed up:
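LYMP1-002 human lymphoblastoid cells (2500/well, complete medium) were treated with compounds for 40 hr at 37 C. Intracellular ATP was measured by CellTiter-Glo luminescence, and AC50 values came from Hill-equation fits of concentration-response data; tetraoctylammonium bromide was the positive control.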

Setting [20] is: measured here: cell count channel max response.
[21] abbreviates: measured here: lipid channel max response.

Chain of Alpha-galactosidase A (Homo sapiens) (P06280 whole entry, looked up): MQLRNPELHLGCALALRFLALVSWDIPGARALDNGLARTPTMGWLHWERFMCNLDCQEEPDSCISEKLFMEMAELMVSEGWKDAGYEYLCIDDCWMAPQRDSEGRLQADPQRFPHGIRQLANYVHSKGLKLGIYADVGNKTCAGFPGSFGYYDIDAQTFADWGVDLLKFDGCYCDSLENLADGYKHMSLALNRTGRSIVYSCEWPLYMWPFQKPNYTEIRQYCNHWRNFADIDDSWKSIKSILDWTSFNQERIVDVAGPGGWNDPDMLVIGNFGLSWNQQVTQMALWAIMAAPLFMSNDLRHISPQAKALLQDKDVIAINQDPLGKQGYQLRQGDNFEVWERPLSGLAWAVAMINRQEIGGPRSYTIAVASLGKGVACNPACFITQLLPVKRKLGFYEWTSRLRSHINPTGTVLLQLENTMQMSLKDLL
Chain of Alpha-galactosidase (Coffea arabica) (Q42656 whole entry, looked up): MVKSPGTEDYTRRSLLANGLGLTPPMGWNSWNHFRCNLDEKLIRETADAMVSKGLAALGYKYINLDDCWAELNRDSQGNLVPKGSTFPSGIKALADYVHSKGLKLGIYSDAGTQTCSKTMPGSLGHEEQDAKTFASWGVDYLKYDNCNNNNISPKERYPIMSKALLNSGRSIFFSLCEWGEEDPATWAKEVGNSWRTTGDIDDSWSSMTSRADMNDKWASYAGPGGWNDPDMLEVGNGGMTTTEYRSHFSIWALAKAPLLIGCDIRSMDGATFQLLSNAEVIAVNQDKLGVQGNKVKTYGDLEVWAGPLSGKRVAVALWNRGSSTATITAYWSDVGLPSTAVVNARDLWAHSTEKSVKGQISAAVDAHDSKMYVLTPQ

For the molecule `O=C1CCCN1CC#CCN1CCCC1`, the outcome in [1] and in assay [2] was inactive. Besides, the activity change, negative = inhibition in assay [3] was 5.07% (inactive) and 8.93% (inactive) and 0.711% (inactive). In addition, the max response in assay [3] (setting [20]) was 5.66% and 4.2% and 20.8%; in assay [3] (setting [21]), 13% and 25.8% and 21.1%.

Consider `NC(=NCCC[C@H](N)C(=O)O)N[N+](=O)[O-]`, for which the result in assay [1] and in assay [2] was inactive. In addition, the activity change, negative = inhibition in assay [3] was 0.0348% (inactive). Besides, the max response in [3] (setting [20]) is -0.432%; in [3] (setting [21]) it was 0.435%.

Regarding `O=C(O)C(Cl)Cl`, the Potency entry in assay [4], in [5], in [6], in assay [7], in assay [8] and in assay [9] was “inactive” each time. Further, the Potency result in [10], in [11], in [12], in assay [13], in assay [14] and in [15] was “inactive” each time. Besides, the Potency result in assay [16], in assay [17], in assay [18] and in [19] was “inactive” in each case.

On to `C=CC(=O)NCNC(=O)C=C`, for which the Potency result in assay [4], in assay [5], in assay [6], in [7], in [8] and in [9] was “inactive” in each case. Besides, the Potency result in assay [10], in [11], in assay [12], in assay [13], in [14] and in [15] was “inactive” throughout. Besides, the Potency entry in [16], in assay [17], in assay [18] and in assay [19] was “inactive” throughout.

As to `OCCCBr`, the Potency entry in assay [4], in [5], in assay [6], in [7], in [8] and in [9] was “inactive” in each case. Moreover, the Potency result in [10], in assay [11], in assay [12], in assay [13], in assay [14] and in assay [15] was “inactive” each time. The Potency result in [16], in [17], in assay [18] and in assay [19] was “inactive” in each case.

Consider `CCCCOC(=O)c1ccccc1C(=O)OCc1ccccc1`, for which the Potency entry in [4], in assay [5], in [6], in assay [7], in assay [8] and in assay [9] was “inactive” throughout. Moreover, the Potency result in assay [10], in assay [11], in assay [12], in assay [13], in assay [14] and in assay [15] was “inactive” in each case. Also, the Potency result in assay [16], in assay [17], in [18] and in assay [19] was “inactive” throughout.

Regarding `c1cc2ccc3cccc4ccc(c1)c2c34`, the Potency result in assay [4], in assay [5], in assay [6], in assay [7], in [8] and in [9] was “inactive” in each case. For the same molecule, the Potency result in assay [10], in assay [11], in [12], in assay [13], in assay [14] and in [15] was “inactive” in each case. For the same molecule, the Potency entry in assay [16], in assay [17], in assay [18] and in assay [19] was “inactive” each time.

`CCOCCOC(C)=O`: the Potency result in assay [4], in assay [5], in assay [6], in assay [7], in [8] and in [9] was “inactive” throughout. Also, the Potency result in [10], in assay [11], in assay [12], in assay [13], in assay [14] and in assay [15] was “inactive” in each case. The Potency entry in assay [16], in assay [17], in assay [18] and in assay [19] was “inactive” throughout.

With `CCCCCCCCc1ccc(O)cc1`, the Potency result in assay [4], in [5], in [6], in assay [7], in [8] and in assay [9] was “inactive” in each case. Also, the Potency entry in assay [10], in assay [11], in assay [12], in assay [13], in assay [14] and in assay [15] was “inactive” each time. Besides, the Potency result in [16], in assay [17], in [18] and in [19] was “inactive” each time.

`Nc1ccc(Sc2ccc(N)cc2)cc1`: the Potency entry in assay [4], in assay [5], in assay [6], in [7], in assay [8] and in [9] was “inactive” in each case. Also, the Potency entry in assay [10], in assay [11], in assay [12], in assay [13], in assay [14] and in assay [15] was “inactive” each time. Besides, the Potency entry in assay [16], in assay [17], in assay [18] and in assay [19] was “inactive” each time.

Take `CN(C)NC(=O)CCC(=O)O`: the Potency entry in assay [4], in [5], in assay [6], in [7], in assay [8] and in [9] was “inactive” each time. In addition, the Potency entry in assay [10], in assay [11], in assay [12], in assay [13], in [14] and in [15] was “inactive” in each case. In addition, the Potency entry in [16], in assay [17], in assay [18] and in assay [19] was “inactive” in each case.

Regarding `O=[N+]([O-])c1c2ccccc2cc2ccccc12`, the Potency entry in assay [4], in assay [5], in assay [6], in assay [7], in assay [8] and in assay [9] was “inactive” in each case. Further, the Potency entry in assay [10], in assay [11], in assay [12], in assay [13], in assay [14] and in assay [15] was “inactive” throughout. In addition, the Potency result in assay [16], in [17], in assay [18] and in assay [19] was “inactive” throughout.

Consider `O=S(=O)(c1ccc(Cl)cc1)c1ccc(Cl)cc1`, for which the Potency result in assay [4], in assay [5], in [6], in assay [7], in assay [8] and in assay [9] was “inactive” each time. The Potency entry in assay [10], in assay [11], in assay [12], in assay [13], in assay [14] and in assay [15] was “inactive” each time. Besides, the Potency result in assay [16], in [17], in [18] and in assay [19] was “inactive” in each case.

`COC(C)(C)CCCC(C)C/C=C/C(C)=C/C(=O)OC(C)C` (configuration not stated): the Potency entry in assay [4], in assay [5], in assay [6], in assay [7], in assay [8] and in assay [9] was “inactive” in each case. Besides, the Potency entry in [10], in assay [11], in assay [12], in assay [13], in [14] and in assay [15] was “inactive” in each case. Moreover, the Potency result in [16], in assay [17], in [18] and in assay [19] was “inactive” in each case.
